Source: PubChem BioAssay (NCATS)
Inconclusive results are not listed. Entries that show only a call come without a potency. Activity calls are given as the source filed them. Calls follow the shape of the dose curve; as a rule, active = well fitted inhibition curve with a large enough effect; inconclusive = small, poorly fitted or top-dose-only effect; inactive = flat fitted curve, though single readings scatter.

Test system: CRL-7250
Assay: qHTS assay to identify novel small-molecules to repurpose for Merkel cell carcinoma treatment (AID 1296009); also: nearly all actives have a fitted effect of over 60% in size
Conditions: MCC and control cell lines, CellTiter-Glo viability, 72 h; series mostly up to 92 µM
Method in brief: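 After compound transfer in DMSO, plates were kept 72 hr at 37 degree celsius. Luminescent ATP signal from CellTiter-Glo served as viability measure, normalized against DMSO and no-cell controls.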

| SMILES | Potency |
| --- | --- |
| COc1ccc(CCC(=O)O)c(O[C@@H]2O[C@H](CO)[C@@H](O)[C@H](O)[C@H]2O)c1 | inactive |
| C=CC1C(OC2OC(CO)C(O)C(O)C2O)OC=C2C(=O)N3C(C(=O)O)Cc4c([nH]c5ccccc45)C3CC21 (centres undefined) | inactive |
| CCNC(=O)[C@@H]1CCCN1C(=O)[C@H](CCCN=C(N)N)NC(=O)[C@H](CC(C)C)NC(=O)[C@@H](C)NC(=O)[C@H](Cc1ccc(O)cc1)NC(=O)[C@H](CO)NC(=O)[C@H](Cc1c[nH]c2ccccc12)NC(=O)[C@H](Cc1cnc[nH]1)NC(=O)[C@@H]1CCC(=O)N1 | inactive |
| C[C@@H](c1ccccc1)N(C(N)=NC#N)c1cccc2ncccc12 | inactive |
| CC(=O)OC[C@]12[C@H](OC(C)=O)[C@H](OC(=O)c3ccccc3)[C@@H]3[C@@H](OC(C)=O)[C@]1(OC3(C)C)[C@H](C)C[C@H](OC(=O)c1ccccc1)[C@@H]2OC(=O)c1ccccc1 | inactive |
| CC1(C)CC[C@]2(C(=O)O)CC[C@]3(C)C(=CCC4[C@@]5(C)C[C@@H](O)[C@H](O)C(C)(C)C5CC[C@]43C)C2C1 (some centres undefined) | inactive |
| CC/C=C\[C@H](O)[C@H](O)C1=C(C)C(=O)[C@]2(O1)C(=O)N[C@@](O)(C(=O)c1ccccc1)[C@@H]2O | inactive |
| CC1CCC2(C(=O)O)CCC3(C)C(=CCC4C5(C)CCC(OC(=O)/C=C/c6ccccc6)C(C)(C)C5CCC43C)C2C1C (centres undefined) | inactive |
| O=C(/C=C/c1ccccc1)OCC1=CC[C@@H]2C(C(=O)O)=CO[C@@H](O[C@@H]3O[C@H](CO)[C@@H](O)[C@H](O)[C@H]3O)[C@H]12 | inactive |
